Assay results as given in PubChem BioAssay AID623939 (Vanderbilt Specialized Chemistry Center, 2012).
Unmarked numbers belong to inactive results. Active and inactive are the calls of the source.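 The calls were made as follows: active = a compound whose calcium signal at the M5 receptor changes in step with its dose; inactive = the rest.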

These compounds were tested against Muscarinic acetylcholine receptor M5 (Homo sapiens) (UniProt P08912) (assay: human M5 muscarinic receptor PAM counter-screen, SAR follow-up, selectivity assay for M4 PAM optimization project, CHO cells, Fluo-4 calcium, ACh EC20 (AID 623939)). Details: CHO hM5 cells, ACh EC20 potentiation; series mostly up to 30 µM; response, % ACh max: at the top concentration.
Chain of Muscarinic acetylcholine receptor M5 (Homo sapiens) (P08912 whole entry, looked up): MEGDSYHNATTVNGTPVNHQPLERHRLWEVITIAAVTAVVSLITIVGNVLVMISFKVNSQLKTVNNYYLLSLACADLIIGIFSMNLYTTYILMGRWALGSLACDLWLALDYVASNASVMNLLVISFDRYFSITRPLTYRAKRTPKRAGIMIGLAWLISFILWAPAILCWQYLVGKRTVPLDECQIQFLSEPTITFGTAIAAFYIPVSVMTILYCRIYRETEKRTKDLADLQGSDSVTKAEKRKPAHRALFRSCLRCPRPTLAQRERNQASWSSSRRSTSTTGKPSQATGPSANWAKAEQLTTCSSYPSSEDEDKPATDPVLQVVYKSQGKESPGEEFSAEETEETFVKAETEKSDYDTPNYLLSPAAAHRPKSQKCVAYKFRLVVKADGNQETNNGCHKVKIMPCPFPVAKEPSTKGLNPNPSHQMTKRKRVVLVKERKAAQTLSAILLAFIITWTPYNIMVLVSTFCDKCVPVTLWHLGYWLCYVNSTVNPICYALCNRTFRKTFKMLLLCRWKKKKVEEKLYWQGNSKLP
For `Cc1nc2sc(C(=O)NCc3ccncc3)c(N)c2c(C)c1Cl`, the outcome was “inactive”.
With `Cc1nc2sc(C(=O)NCc3ccc4c(c3)OCO4)c(N)c2c(C)c1Cl` the outcome was “inactive”.
`Cc1nc2sc(C(=O)NCc3nccs3)c(N)c2c(C)c1Cl` was tested, and the “response, % ACh max” value was 18.3.
For `COc1ccc(C)c2sc(NC(=O)c3ccncc3)nc12`, the “response, % ACh max” value was 10.5.
For `Cc1nc2sc(C(=O)NCc3ccccc3)c(N)c2c(C)c1Cl`, the outcome was “inactive”.
For `Cc1nc2sc(C(=O)NCc3cccnc3)c(N)c2c(C)c1Cl`, the outcome was “inactive”.
`Cc1nc2sc(C(=O)NCc3ccncn3)c(N)c2c(C)c1Cl` was tested, and the “response, % ACh max” value was 15.2.
For `Cc1nc2sc(C(=O)NC3CC3)c(N)c2c(C)c1Cl`, the “response, % ACh max” value was 17.9.
In the case of `Cc1nc2sc(C(=O)NCCc3ccncc3)c(N)c2c(C)c1Cl`, the “response, % ACh max” value is reported as 19.3.
`Cc1nc2sc(C(=O)NCc3cccc(F)c3F)c(N)c2c(C)c1Cl` was tested, and the “response, % ACh max” value was 16.2.
